Laboratory results from the supplement of paper PMC11732987, “Enantioselective OTUD7B fragment discovery through chemoproteomics screening and high-throughput optimisation” (Communications Chemistry, 2025).

Experiments:
Test in all cases: log2 ratio of Biotin-Ahx-Ub-VS probe labelling (fragment/DMSO); higher = less target engagement (more negative = stronger competition), active = hit call of the paper (q ≤ 0.05, log2 ratio ≤ -1)
Details in all cases: compound concentration: 200 uM; treatment time: 3 h
USP42 = molecular target: T1, USP42 (UniProt Q9H9J4)
T1 sequence (whole entry): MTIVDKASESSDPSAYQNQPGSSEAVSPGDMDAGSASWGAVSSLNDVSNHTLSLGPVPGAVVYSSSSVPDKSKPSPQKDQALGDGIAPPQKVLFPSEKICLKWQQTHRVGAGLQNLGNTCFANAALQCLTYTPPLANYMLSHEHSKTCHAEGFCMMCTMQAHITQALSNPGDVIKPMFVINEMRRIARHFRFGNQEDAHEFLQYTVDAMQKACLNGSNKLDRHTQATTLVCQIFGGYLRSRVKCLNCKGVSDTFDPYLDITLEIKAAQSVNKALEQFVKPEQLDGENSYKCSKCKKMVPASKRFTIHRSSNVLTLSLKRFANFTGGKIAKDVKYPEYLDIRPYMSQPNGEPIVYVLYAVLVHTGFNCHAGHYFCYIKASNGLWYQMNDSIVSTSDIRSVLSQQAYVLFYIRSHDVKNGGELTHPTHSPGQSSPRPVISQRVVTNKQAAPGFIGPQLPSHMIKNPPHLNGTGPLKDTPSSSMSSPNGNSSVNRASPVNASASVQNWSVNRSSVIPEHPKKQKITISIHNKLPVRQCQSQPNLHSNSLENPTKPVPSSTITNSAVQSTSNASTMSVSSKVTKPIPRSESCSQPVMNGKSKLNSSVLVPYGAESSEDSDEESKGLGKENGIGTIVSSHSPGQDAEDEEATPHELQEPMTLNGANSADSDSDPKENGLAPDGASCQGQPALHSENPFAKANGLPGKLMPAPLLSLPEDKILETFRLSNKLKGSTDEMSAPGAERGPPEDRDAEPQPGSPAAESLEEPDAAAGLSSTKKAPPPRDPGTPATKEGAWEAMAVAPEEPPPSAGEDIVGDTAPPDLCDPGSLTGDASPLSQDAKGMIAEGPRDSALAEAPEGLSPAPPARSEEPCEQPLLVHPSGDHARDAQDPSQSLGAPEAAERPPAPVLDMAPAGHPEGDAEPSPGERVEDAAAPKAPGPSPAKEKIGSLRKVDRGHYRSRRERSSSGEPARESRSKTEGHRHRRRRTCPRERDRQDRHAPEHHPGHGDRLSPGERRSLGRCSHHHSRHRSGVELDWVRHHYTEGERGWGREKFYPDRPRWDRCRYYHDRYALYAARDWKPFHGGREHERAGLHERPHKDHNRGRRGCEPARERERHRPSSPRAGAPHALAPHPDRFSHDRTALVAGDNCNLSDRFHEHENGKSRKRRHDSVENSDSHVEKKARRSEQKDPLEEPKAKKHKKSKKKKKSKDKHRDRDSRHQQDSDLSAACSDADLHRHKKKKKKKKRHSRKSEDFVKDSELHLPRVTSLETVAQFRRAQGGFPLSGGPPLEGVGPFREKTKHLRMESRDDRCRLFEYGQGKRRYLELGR
How it was run: (§1)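 HEK293T lysate (495 µg per sample, in Tris/CHAPS/IGEPAL buffer with protease inhibitors) was exposed in triplicate for 3 h to fragment at 200 µM or to vehicle, then to Biotin-Ahx-Ub-VS at 0.5 µM final for 1 h. Labelled DUBs were enriched on NeutrAvidin, digested with LysC and trypsin, and analysed by diaPASEF LC-MS/MS. Spectronaut label-free quantities were normalised to the global median, and values are average log2 ratios of fragment over vehicle from an unpaired t-test. Only proteins with ≥2 unique peptides were used.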

USP46 = USP46 (UniProt P62068)
Chain of USP46 (P62068 whole entry): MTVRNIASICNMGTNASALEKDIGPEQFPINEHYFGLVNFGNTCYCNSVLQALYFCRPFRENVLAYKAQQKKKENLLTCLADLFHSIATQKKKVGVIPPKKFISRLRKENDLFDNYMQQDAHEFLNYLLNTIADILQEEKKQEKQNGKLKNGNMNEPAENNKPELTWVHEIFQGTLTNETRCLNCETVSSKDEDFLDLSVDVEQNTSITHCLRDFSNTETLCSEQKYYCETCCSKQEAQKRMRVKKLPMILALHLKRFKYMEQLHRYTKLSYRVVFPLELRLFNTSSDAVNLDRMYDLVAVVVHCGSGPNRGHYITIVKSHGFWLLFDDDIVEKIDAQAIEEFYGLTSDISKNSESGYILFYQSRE
How it was run: as §1

USP47 = molecular target: T2, USP47 (UniProt Q96K76)
T2 sequence (whole entry): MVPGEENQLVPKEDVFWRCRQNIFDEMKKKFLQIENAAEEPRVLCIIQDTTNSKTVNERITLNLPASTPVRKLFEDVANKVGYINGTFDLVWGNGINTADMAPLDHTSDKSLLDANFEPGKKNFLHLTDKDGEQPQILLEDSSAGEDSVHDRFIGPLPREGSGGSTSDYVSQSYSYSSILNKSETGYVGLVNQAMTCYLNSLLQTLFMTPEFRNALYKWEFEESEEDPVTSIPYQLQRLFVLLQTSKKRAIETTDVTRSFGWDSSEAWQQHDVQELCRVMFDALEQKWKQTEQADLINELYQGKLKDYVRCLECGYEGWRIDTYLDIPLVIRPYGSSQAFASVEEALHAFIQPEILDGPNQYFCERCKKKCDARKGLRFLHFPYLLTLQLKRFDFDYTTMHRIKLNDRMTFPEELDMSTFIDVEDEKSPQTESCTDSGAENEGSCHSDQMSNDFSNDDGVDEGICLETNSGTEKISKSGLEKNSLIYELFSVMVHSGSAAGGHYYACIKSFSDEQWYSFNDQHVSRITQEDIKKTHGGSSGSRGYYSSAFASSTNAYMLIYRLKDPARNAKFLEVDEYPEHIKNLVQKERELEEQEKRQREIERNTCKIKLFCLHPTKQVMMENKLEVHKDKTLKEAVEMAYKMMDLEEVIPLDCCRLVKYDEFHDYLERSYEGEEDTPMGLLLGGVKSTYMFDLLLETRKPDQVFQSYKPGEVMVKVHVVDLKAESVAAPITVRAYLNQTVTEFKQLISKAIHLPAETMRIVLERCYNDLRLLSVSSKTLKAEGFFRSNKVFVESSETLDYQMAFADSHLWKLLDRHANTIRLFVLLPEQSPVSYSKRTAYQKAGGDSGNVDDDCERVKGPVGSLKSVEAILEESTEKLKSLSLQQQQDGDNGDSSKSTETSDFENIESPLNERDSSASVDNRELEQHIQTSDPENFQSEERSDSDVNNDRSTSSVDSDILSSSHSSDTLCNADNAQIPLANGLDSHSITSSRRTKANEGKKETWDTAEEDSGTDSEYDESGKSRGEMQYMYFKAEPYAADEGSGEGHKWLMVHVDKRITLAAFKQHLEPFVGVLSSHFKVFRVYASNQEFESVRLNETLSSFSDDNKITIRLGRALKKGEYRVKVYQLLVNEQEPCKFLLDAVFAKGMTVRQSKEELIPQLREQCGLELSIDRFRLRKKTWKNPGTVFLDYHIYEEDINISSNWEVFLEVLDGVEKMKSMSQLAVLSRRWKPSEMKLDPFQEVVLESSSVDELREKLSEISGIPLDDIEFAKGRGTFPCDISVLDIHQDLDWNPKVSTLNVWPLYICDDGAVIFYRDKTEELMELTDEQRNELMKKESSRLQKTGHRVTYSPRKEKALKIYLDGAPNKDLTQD
How it was run: as §1

USP48 = molecular target: T3, USP48 (UniProt Q86UV5)
T3 sequence (whole entry): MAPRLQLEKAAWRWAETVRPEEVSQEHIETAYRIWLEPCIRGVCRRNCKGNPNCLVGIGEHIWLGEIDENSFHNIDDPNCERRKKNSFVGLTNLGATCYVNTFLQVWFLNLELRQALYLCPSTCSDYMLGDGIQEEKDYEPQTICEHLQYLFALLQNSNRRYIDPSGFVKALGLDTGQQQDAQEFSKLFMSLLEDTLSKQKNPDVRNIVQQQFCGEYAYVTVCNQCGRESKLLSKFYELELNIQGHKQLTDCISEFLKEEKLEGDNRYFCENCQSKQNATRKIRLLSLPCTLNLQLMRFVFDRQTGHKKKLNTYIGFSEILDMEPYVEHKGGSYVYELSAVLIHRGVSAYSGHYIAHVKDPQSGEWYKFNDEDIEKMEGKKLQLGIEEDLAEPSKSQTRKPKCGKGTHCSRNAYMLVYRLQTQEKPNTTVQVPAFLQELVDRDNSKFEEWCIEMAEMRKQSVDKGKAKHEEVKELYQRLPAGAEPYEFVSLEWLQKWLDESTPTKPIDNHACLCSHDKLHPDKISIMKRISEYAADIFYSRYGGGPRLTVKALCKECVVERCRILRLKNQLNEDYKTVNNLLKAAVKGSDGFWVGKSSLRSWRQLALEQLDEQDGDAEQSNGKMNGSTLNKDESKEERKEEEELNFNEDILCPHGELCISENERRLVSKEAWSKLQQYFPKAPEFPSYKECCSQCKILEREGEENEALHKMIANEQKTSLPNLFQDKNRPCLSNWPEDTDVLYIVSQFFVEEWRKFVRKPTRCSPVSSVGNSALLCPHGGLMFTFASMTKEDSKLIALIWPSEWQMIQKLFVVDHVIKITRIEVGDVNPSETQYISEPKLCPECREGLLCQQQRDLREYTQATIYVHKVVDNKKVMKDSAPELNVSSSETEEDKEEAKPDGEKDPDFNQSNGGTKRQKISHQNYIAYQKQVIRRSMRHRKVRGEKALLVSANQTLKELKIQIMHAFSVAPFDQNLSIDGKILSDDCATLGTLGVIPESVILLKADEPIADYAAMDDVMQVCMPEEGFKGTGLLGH
How it was run: as §1

USP5 = molecular target: T4, USP5 (UniProt P45974)
T4 sequence (whole entry): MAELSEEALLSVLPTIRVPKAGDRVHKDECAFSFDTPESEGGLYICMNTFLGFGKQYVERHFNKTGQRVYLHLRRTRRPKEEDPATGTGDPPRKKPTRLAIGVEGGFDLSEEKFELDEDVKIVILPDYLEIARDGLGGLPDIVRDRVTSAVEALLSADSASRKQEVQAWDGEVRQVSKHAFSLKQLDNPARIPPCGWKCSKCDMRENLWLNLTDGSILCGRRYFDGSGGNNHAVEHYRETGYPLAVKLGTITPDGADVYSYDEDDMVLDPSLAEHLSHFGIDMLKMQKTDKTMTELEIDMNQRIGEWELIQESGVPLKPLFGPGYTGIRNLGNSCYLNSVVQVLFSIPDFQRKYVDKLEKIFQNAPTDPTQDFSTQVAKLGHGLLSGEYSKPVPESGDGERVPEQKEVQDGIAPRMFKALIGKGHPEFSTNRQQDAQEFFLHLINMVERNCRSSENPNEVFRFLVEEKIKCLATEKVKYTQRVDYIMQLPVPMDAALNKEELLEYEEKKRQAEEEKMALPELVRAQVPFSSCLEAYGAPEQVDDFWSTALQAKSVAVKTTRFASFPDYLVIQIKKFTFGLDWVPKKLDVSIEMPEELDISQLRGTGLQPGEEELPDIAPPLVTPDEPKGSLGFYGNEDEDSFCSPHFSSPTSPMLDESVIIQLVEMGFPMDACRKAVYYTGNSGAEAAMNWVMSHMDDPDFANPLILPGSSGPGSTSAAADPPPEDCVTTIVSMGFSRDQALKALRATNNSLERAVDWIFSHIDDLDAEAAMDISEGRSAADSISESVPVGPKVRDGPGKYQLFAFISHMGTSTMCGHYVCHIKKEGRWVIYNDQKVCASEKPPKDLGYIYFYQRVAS
How it was run: as §1

USP54 = USP54 (UniProt Q70EL1)
Chain of USP54 (Q70EL1 whole entry): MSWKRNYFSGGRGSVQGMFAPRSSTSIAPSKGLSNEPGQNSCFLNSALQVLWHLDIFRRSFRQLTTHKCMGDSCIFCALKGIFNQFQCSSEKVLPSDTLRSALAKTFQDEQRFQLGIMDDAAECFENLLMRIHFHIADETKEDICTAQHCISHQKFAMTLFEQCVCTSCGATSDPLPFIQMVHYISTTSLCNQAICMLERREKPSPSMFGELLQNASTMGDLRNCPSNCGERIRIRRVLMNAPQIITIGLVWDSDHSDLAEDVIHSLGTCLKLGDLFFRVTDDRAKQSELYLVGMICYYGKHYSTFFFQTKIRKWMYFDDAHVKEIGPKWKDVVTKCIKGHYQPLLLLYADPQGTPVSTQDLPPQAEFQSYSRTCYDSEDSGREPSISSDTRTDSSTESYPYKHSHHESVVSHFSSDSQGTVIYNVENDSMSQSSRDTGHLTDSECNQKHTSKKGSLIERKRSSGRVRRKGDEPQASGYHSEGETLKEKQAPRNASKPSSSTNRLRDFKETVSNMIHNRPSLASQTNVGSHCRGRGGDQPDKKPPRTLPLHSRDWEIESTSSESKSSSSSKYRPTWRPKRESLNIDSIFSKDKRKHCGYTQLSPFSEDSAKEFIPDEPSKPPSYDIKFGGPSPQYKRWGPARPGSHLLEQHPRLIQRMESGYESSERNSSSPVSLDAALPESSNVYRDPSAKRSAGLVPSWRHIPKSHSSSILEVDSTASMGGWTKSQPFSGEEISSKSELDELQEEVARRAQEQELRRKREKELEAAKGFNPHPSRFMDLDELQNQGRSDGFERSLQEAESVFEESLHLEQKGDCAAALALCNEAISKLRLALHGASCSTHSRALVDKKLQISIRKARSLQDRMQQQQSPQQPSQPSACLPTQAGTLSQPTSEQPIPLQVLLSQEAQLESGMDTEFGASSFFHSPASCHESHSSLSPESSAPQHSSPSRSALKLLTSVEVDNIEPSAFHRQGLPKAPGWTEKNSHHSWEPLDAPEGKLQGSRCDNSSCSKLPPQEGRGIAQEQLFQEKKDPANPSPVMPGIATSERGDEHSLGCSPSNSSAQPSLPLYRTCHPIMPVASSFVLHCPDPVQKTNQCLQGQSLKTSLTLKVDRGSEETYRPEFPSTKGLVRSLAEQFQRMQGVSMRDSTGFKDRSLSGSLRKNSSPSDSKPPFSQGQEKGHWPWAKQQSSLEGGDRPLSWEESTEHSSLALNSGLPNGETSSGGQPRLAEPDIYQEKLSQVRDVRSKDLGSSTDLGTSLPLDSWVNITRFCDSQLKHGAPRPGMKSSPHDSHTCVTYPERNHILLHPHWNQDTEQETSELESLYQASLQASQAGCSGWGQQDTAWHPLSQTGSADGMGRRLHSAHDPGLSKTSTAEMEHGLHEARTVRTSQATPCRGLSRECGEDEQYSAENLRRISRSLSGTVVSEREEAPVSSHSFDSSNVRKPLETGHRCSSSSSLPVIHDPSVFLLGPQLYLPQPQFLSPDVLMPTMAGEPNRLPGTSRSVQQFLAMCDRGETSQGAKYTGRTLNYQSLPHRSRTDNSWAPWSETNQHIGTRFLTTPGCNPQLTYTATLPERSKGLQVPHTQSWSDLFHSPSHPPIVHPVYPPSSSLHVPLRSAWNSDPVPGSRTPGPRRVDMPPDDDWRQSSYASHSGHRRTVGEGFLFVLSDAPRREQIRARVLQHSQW
How it was run: as §1

USP7 = USP7 (UniProt Q93009)
Chain of USP7 (Q93009 whole entry, looked up): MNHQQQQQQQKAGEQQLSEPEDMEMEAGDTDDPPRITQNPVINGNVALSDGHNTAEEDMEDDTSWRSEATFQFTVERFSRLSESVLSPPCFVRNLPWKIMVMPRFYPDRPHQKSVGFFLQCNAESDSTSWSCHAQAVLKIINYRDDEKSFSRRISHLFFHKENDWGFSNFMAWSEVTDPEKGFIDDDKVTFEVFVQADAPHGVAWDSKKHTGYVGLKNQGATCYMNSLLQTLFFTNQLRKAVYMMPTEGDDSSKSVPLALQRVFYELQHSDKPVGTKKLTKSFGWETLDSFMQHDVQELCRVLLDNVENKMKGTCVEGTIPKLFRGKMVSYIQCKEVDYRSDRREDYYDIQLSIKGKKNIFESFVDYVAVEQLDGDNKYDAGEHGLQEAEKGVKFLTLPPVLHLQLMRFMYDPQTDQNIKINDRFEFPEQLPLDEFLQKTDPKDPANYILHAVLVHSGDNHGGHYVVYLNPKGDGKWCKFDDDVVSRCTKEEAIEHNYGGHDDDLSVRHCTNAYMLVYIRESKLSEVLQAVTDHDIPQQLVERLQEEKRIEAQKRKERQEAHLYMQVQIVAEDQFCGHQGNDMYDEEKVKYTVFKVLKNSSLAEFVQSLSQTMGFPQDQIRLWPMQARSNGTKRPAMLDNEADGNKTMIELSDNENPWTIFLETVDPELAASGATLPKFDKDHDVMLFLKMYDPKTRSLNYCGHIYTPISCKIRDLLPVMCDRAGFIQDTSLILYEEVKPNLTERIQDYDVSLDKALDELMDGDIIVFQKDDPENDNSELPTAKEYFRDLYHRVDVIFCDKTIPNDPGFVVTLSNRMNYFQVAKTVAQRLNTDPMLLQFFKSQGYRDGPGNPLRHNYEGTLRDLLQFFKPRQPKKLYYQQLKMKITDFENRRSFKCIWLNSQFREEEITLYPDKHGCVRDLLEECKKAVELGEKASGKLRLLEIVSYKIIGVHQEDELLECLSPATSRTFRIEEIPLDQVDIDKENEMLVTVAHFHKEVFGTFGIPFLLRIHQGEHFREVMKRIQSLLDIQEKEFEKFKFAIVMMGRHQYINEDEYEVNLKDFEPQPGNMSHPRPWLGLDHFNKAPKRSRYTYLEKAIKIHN
How it was run: as §1

USP8 = molecular target: T5, USP8 (UniProt P40818)
T5 sequence (whole entry): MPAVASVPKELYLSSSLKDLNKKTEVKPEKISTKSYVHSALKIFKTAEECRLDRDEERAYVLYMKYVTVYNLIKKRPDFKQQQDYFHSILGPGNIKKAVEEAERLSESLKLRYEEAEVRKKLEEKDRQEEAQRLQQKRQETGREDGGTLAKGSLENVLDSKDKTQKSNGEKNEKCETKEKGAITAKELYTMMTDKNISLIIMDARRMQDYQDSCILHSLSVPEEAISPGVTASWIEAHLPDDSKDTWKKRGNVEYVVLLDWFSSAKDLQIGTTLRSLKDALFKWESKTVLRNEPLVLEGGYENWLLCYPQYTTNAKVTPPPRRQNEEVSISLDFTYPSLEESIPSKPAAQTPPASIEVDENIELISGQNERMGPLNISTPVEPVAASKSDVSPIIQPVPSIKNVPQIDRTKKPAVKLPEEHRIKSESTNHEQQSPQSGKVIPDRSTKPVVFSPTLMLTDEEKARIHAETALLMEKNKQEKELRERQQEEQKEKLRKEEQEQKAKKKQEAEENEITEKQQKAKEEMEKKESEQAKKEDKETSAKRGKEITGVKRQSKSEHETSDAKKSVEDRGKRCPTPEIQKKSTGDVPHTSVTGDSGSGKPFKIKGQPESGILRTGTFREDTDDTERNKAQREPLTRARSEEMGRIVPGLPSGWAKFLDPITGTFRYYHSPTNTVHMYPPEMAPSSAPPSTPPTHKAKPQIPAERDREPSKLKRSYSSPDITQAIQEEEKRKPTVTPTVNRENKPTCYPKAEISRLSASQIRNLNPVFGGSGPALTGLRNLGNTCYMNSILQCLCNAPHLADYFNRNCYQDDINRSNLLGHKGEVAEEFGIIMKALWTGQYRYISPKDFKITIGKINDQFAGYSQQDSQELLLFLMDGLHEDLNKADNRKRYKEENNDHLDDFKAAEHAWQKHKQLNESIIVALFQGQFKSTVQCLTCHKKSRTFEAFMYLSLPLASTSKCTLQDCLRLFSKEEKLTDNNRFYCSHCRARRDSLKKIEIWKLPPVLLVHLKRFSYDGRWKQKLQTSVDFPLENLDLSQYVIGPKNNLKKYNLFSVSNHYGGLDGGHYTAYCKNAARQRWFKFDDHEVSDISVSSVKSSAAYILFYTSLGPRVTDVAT
How it was run: as §1

Measured: log2 ratio of Biotin-Ahx-Ub-VS probe labelling

Cc1ccn2cc(CNC(=O)CCl)nc2c1.Cl
inactive: USP42 0.192 | USP46 -0.0106 | USP47 -0.5 | USP48 -0.153 | USP5 0.0336 | USP54 0.581 | USP7 -0.341 | USP8 -0.325
